Lassa entry inh: qHTS for Inhibitors of binding or entry into cells for Lassa Virus | Lassa virus pseudotype entry inhibition, cell reporter | Potency, µM (top dose mostly 37.9 µM), most hits filed as inhibitors | hit rate 1.2% among 300,000 | AID 540256, 2011; calls by dose curve; tested in HEK293 cells; note: nearly all actives have a fitted effect of over 50% in size
Marburg entry inh: qHTS for inhibitors of binding or entry into cells for Marburg Virus. Marburg virus pseudotyped entry inhibition, cell reporter. Potency, µM (doses to about 37.8 µM), usual class: inhibitors. hit rate 1.8% among 300,000. AID 540276, 2011; calls by dose curve; tested in HEK293 cells
Vaccinia Venus: qHTS for Stage-Specific Inhibitors of Vaccinia Orthopoxvirus: Venus Reporter Primary qHTS; Vaccinia virus Venus reporter expression, fluorescence; Potency, µM (series often up to 36.5 µM), actives largely listed as inhibitors; hit rate 0.46% among 330,000; calls by dose curve; tested in A549 cells; note: nearly all actives have a fitted effect of over 30% in size
HCMV antiviral: qHTS Assay for inhibitors of the human cytomegalovirus (HCMV); HFF cells, HCMV-luciferase reporter, 72 h; stronger effect = lower value; activity change, negative = inhibition, % at 57.5 µM; hit rate 4.5% among 410,000; AID 1259415, 2018; in the data active = activity change below about -60%; inconclusive = no clear call, values can overlap the other calls; inactive = above about -39%
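Human foreskin fibroblasts infected with luciferase-reporter HCMV at MOI 1 PFU/cell, compounds at two doses. Luciferase measured 72 h post infection; normalized to buffer-only basal and Salinomycin (10uM) controls.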
FMDV antiviral: High Throughput Screening for Foot and Mouth Disease Virus Antivirals | AID 1159524, 2015 | Potency, µM (top dose mostly 57.9 µM), hits mostly inhibitors | hit rate 1.2% among 410,000 | FMDV antiviral cell-based qHTS; calls by dose curve; tested in HEK293T cells; note: read-out not given here; nearly all actives have a fitted effect of over 45% in size
Vaccinia mCherry: qHTS for Stage-Specific Inhibitors of Vaccinia Orthopoxvirus: mCherry Reporter Primary qHTS; Potency, µM (titrated, usually from 36.5 µM), actives largely listed as inhibitors; hit rate 0.63% among 310,000; Vaccinia virus mCherry reporter infection, fluorescence; AID 720579, 2013; calls by dose curve; tested in A549 cells; note: nearly all actives have a fitted effect of over 35% in size
A number is an active result. In the library only some 6.5% were active in any assay of this set; here they are far more common.

How did COc1ccc(/C=C(/C(=O)N2CCCCC2C(=O)O)c2ccc(OC)c(OC)c2)cc1 (stereo not drawn) do in these assays?
Vaccinia Venus: inactive; HCMV antiviral: inactive; FMDV antiviral: inactive; Vaccinia mCherry: inactive

Results for Cc1ccn2cc(-c3cccc(S(=O)(=O)N4CCCC4)c3)nc2c1 ?
Lassa entry inh: inconclusive; Marburg entry inh: inconclusive; Vaccinia Venus: inactive; HCMV antiviral: -64.1; FMDV antiviral: inactive; Vaccinia mCherry: inactive

What do the screens show for `COc1ccc(F)c(CN2CCCC(CO)(Cc3cccc(Cl)c3)C2)c1` (stereo not drawn)?
HCMV antiviral: inactive; FMDV antiviral: inactive

How did CC1(C)CC(=O)C2=C(C1)NC1=C(C(=O)c3ccccc31)C2c1ccc(Cl)cc1 (stereo not drawn) do in these assays?
Lassa entry inh: inconclusive; Marburg entry inh: inconclusive; Vaccinia Venus: inconclusive; HCMV antiviral: -100; FMDV antiviral: inactive; Vaccinia mCherry: inconclusive

Results for COc1ccc2c(c1)-c1nc(-n3ncc(C(=O)N(C)CC4CCCN(C)C4)c3C3CC3)ncc1CC2 (stereo not drawn) ?
Vaccinia Venus: inactive; FMDV antiviral: inactive; Vaccinia mCherry: inactive

What do the screens show for `O=C(O)C(Oc1ccc2ccccc2c1)c1ccccc1` (stereo not drawn)?
Lassa entry inh: inactive; Marburg entry inh: inactive; Vaccinia Venus: inactive; HCMV antiviral: inactive; FMDV antiviral: inactive; Vaccinia mCherry: inactive

Results for CCCOc1ccc(C(F)(F)F)cc1NC(=O)c1cc(C)on1 ?
HCMV antiviral: inactive; FMDV antiviral: inactive

What do the screens show for `Cc1nc(C)c(C(=O)NCc2ccc(Cl)cc2)o1`?
Lassa entry inh: inactive; Marburg entry inh: inactive; Vaccinia Venus: inactive; HCMV antiviral: inactive; FMDV antiviral: inconclusive; Vaccinia mCherry: inactive

Results for CCN1C(=O)[C@H]2[C@H]3[C@H](O)[C@H](O)C/C(=N\NC(=O)OCc4ccccc4)[C@@H]3CC[C@H]2C1=O ?
Marburg entry inh: inactive

Results for CCN1CCc2c(C#N)c(NCc3ccccc3)nc(N(CC)CC)c2C1 ?
Lassa entry inh: 14.6µM; Marburg entry inh: inconclusive; HCMV antiviral: inactive; FMDV antiviral: inconclusive

How did COc1ccc(N(C)S(=O)(=O)c2cccc(C(=O)N(C)Cc3ccc(C)o3)c2)cc1 do in these assays?
Lassa entry inh: 5.01µM; Marburg entry inh: inconclusive; Vaccinia Venus: inactive; HCMV antiviral: inactive; FMDV antiviral: inactive; Vaccinia mCherry: inactive

What do the screens show for `O=C(c1ccc(Cl)cc1)N1CCN(c2ccnc3cc(Cl)ccc23)CC1`?
Lassa entry inh: inconclusive; Marburg entry inh: inconclusive; Vaccinia Venus: inactive; HCMV antiviral: inconclusive; FMDV antiviral: 28.2µM; Vaccinia mCherry: inconclusive

Results for COc1cccc(CC2(CO)CCCN(C/C=C/c3ccccc3OC)C2)c1 (stereo not drawn) ?
HCMV antiviral: inactive; FMDV antiviral: inactive

What do the screens show for `Cc1ccc(S(=O)(=O)N(CC(=O)Nc2cccc(N(C)S(C)(=O)=O)c2)c2ccc(Cl)c(Cl)c2)cc1`?
Lassa entry inh: inconclusive; Marburg entry inh: 16µM; Vaccinia Venus: inactive; HCMV antiviral: inactive; Vaccinia mCherry: inactive

What do the screens show for `COc1ccc(/C=C/C(=O)c2ccc3c4c(cccc24)CC3)cc1OC`?
Lassa entry inh: inconclusive; Marburg entry inh: inconclusive; Vaccinia Venus: inconclusive; HCMV antiviral: inconclusive; FMDV antiviral: 17.8µM; Vaccinia mCherry: inconclusive

What do the screens show for `COc1ccc(Br)cc1CNC(=O)c1ccc2c(c1)nc1n2CCCCC1`?
Lassa entry inh: inconclusive; Vaccinia Venus: inactive; HCMV antiviral: -60.1; FMDV antiviral: inactive; Vaccinia mCherry: inactive

What do the screens show for `O=C(CSc1nncs1)NNC(=O)c1ccccc1Br`?
Lassa entry inh: inactive; Marburg entry inh: inactive; Vaccinia Venus: inactive; HCMV antiviral: inactive; FMDV antiviral: inactive; Vaccinia mCherry: inactive

What do the screens show for `CCC(=O)c1ccc(OCC(=O)NC2CCN(Cc3ccccc3)CC2)cc1`?
HCMV antiviral: -104.9; FMDV antiviral: inactive

From PubChem BioAssay
